Data from PubChem BioAssay (Tox21).
Inconclusive results are not listed. The source made the active and inactive calls. Unless noted, calls come from the whole dose curve; as a rule, active = well fitted curve in the direction sought with a large enough effect in the repeat runs; inconclusive = weak or mixed curves; inactive = flat fitted curve, though single readings scatter.

Key:
[1] = qHTS assay to test for compound auto fluorescence at 535 nm (green) in HEK293 cells (AID 720680)
[2] = qHTS assay to test for compound auto fluorescence at 460 nm (blue) in HEK293 cell free culture (AID 720681)
In short: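 Test compounds were pinned into cell-free culture medium (DMEM with 10% FBS) and fluorescence was read directly at Ex/Em 405/460 nm. Signals were expressed as fluorescence equivalents of triamterene, with DMSO vehicle as control.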

[3] = qHTS assay to test for compound auto fluorescence at 535 nm (green) in HEK293 cell free culture (AID 720682)
In short: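 No cells present: wells hold DMEM supplemented with 10% FBS, into which compound or vehicle is pinned. Green emission is then recorded (485 nm excitation, 535 nm emission) and scaled to fluorescein.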

[4] = qHTS assay to test for compound auto fluorescence at 590 nm (red) in HEK293 cell free culture (AID 720683)
In short: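 Tox21 10K library compounds were pinned into cell-free DMEM with 10% FBS and fluorescence was read at excitation 540 nm. Activity is expressed as Rose Bengal sodium equivalency.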

[5] = qHTS assay to test for compound auto fluorescence at 590 nm (red) in HepG2 cell free culture (AID 720684)
In short: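 Ex 540 / Em 590 nm read of compound in cell-free MEM (10% FBS). Rose Bengal sodium reference.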

[6] = qHTS assay to test for compound auto fluorescence at 460 nm (blue) in HepG2 cell free culture (AID 720685)
In short: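 Cell-free plates of MEM plus 10% FBS received 23 nL compound or DMSO vehicle; blue-channel (405/460 nm) intensity scored against triamterene as reference fluorophore.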

[7] = qHTS assay to test for compound auto fluorescence at 535 nm (green) in HepG2 cell free culture (AID 720686)
[8] = qHTS assay to test for compound auto fluorescence at 460 nm (blue) in HepG2 cells (AID 720687)
In short: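 Cells (2,000/well in MEM with 10% FBS) attached overnight at 37 C, then were exposed to compound or DMSO for 1 hr at 37 C, 5% CO2. Fluorescence read at Ex/Em 405/460 nm, expressed as triamterene-equivalent signal.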

[9] = target: Glucocorticoid receptor (Homo sapiens) (UniProt P04150); assay: qHTS assay to identify small molecule agonists of the glucocorticoid receptor (GR) signaling pathway (AID 720691; active = well fitted activation curve with a large enough effect in the signal ratio in the repeat runs, not every such curve was filed as active; the % refers to the signal ratio)
Chain of Glucocorticoid receptor (Homo sapiens) (P04150 whole entry, looked up): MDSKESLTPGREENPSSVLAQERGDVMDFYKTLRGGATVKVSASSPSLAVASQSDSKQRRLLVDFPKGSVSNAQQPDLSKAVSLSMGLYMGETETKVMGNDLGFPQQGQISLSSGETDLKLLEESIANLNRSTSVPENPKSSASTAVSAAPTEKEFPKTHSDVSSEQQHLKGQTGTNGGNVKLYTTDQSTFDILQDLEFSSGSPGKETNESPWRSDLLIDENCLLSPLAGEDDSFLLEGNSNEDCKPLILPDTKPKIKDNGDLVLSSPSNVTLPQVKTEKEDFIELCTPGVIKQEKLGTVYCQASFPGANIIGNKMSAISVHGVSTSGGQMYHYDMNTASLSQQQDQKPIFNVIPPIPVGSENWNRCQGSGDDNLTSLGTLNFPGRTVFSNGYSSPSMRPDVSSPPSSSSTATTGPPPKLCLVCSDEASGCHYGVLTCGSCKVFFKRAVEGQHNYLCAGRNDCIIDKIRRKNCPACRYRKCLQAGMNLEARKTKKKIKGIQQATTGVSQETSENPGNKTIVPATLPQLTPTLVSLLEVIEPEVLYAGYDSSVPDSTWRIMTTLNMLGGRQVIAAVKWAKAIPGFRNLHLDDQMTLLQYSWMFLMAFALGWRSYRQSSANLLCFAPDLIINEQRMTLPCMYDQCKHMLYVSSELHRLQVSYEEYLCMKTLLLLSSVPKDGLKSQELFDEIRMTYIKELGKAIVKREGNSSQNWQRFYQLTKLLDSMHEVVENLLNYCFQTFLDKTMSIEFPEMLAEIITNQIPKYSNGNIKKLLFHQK
In short: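 Agonist-mode qHTS in HeLa cells stably expressing a glucocorticoid-response-element beta-lactamase reporter. Fluorescence intensity read with FRET substrate (2 h, room temperature) after 18 h compound treatment at 37 C.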

[10] = target: Glucocorticoid receptor (Homo sapiens) (UniProt P04150); assay: qHTS assay to identify small molecule antagonists of the glucocorticoid receptor (GR) signaling pathway (AID 720692; active = well fitted inhibition curve with a large enough effect in the signal ratio in the repeat runs, not every such curve was filed as active; the % refers to the signal ratio)
In short: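 Inhibition of dexamethasone-driven (5 nM final) beta-lactamase expression was measured in GRE-reporter HeLa cells over 18 h at 37C. Fluorescence was read after 2 h with the B/G FRET substrate at room temperature.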
% is set by controls: 0 for no effect and ±100 for the full control effect.

CCOP(=S)(OCC)Oc1ccc(Cl)cc1Cl
inactive: outcome [1] | outcome [2] | outcome [3] | outcome [4] | outcome [5] | outcome [6] | outcome [7] | outcome [8] | Potency [9] | Potency [10]

CCOc1cc(OP(=S)(OC)OC)nc(CC)n1
inactive: outcome [1] | outcome [2] | outcome [3] | outcome [4] | outcome [5] | outcome [6] | outcome [7] | outcome [8] | Potency [9] | Potency [10]

CCN(CC)CCOC(=O)C(O)(c1ccccc1)c1ccccc1
inactive: outcome [1] | outcome [2] | outcome [3] | outcome [4] | outcome [6] | outcome [7] | outcome [8] | Potency [9]

CCC1(c2cccc(O)c2)CCCCN(C)C1 (stereo not given)
inactive: fluorescence, % of fluorescein [1] -0.0115% [at 18.6 µM] | fluorescence, % of fluorescent control [2] 0.0294% [at 18.6 µM] | activity change [3] 0.0131% [at 18.6 µM] | fluorescence, % of fluorescent control [4] 0.0544% [at 18.6 µM] | fluorescence, % of fluorescent control [6] 0.002% [at 18.6 µM] | fluorescence, % of fluorescein control [7] -0.0769% [at 18.6 µM] | fluorescence, % of fluorescent control [8] -0.0146% [at 18.6 µM] | Potency [9] | Potency [10]

O=[N+]([O-])CCO
inactive: outcome [1] | outcome [2] | outcome [3] | outcome [4] | outcome [5] | outcome [6] | outcome [7] | outcome [8] | Potency [9] | Potency [10]

NC(=O)CS(=O)C(c1ccccc1)c1ccccc1 (stereo not given)
inactive: outcome [1] | outcome [2] | outcome [3] | outcome [4] | outcome [6] | outcome [7] | outcome [8] | Potency [9] | Potency [10]

CC[C@@H](CO)NC(=O)[C@@H]1C=C2c3cccc4c3c(cn4C)C[C@H]2N(C)C1
inactive: outcome [1] | outcome [2] | outcome [3] | outcome [4] | outcome [6] | outcome [7] | outcome [8]

N=C(N)[Se]
inactive: outcome [1] | outcome [2] | outcome [3] | outcome [4] | outcome [6] | outcome [7] | outcome [8] | Potency [9]

Oc1ccc(Cc2ccc(O)cc2)cc1
inactive: outcome [1] | outcome [2] | outcome [3] | outcome [4] | outcome [5] | outcome [6] | outcome [7] | outcome [8] | Potency [9] | Potency [10]

NC(=O)OCCCc1ccccc1
inactive: outcome [1] | outcome [2] | outcome [3] | outcome [4] | outcome [5] | outcome [6] | outcome [7] | outcome [8] | Potency [9] | Potency [10]

NCC1(CC(=O)O)CCCCC1
inactive: fluorescence, % of fluorescein [1] 0.112% [at 18.6 µM] | fluorescence, % of fluorescent control [2] 0.0173% [at 18.6 µM] | activity change [3] 0.0242% [at 18.6 µM] | fluorescence, % of fluorescent control [4] 0.0512% [at 18.6 µM] | fluorescence, % of Rose Bengal [5] 0.0064% [at 18.6 µM] | fluorescence, % of fluorescent control [6] 0.0583% [at 18.6 µM] | fluorescence, % of fluorescein control [7] -0.0096% [at 18.6 µM] | fluorescence, % of fluorescent control [8] 0.027% [at 18.6 µM] | Potency [9] | Potency [10]

CC(C)(C)C(=O)Cl
inactive: outcome [1] | outcome [2] | outcome [3] | outcome [4] | outcome [5] | outcome [6] | outcome [7] | outcome [8] | Potency [9] | Potency [10]

O=C(Cl)OCc1ccccc1
inactive: outcome [1] | outcome [2] | outcome [3] | outcome [4] | outcome [5] | outcome [6] | outcome [7] | outcome [8] | Potency [9] | Potency [10]

N[C@@H](Cc1ccc(Oc2cc(I)c(O)c(I)c2)c(I)c1)C(=O)O
inactive: outcome [1] | outcome [2] | outcome [3] | outcome [4] | outcome [6] | outcome [7] | outcome [8]

CCCCCCCCSC(=O)Oc1cc(Cl)nnc1-c1ccccc1
inactive: outcome [1] | outcome [2] | outcome [3] | outcome [4] | outcome [6] | outcome [7] | outcome [8]

CC(C)[N+](C)(CCC(C(N)=O)(c1ccccc1)c1ccccc1)C(C)C
inactive: fluorescence, % of fluorescein [1] 0.0067% [at 18.6 µM] | fluorescence, % of fluorescent control [2] 0.0496% [at 18.6 µM] | activity change [3] -0.0088% [at 18.6 µM] | fluorescence, % of fluorescent control [4] 0.0889% [at 18.6 µM] | fluorescence, % of Rose Bengal [5] 0.379% [at 18.6 µM] | fluorescence, % of fluorescent control [6] -0.0402% [at 18.6 µM] | fluorescence, % of fluorescein control [7] 0.0122% [at 18.6 µM] | fluorescence, % of fluorescent control [8] -0.0322% [at 18.6 µM] | Potency [9] | Potency [10]

CCCC(C)C1(CC)C(=O)N=C(S)NC1=O (stereo not given)
inactive: outcome [1] | outcome [2] | outcome [3] | outcome [4] | outcome [5] | outcome [6] | outcome [7] | outcome [8] | Potency [9] | Potency [10]

CCCN1CCC[C@@H]2Cc3nc(N)ncc3C[C@H]21
inactive: outcome [1] | outcome [2] | outcome [3] | outcome [4] | outcome [6] | outcome [7] | outcome [8]

O=C(Cl)C(Cl)(Cl)Cl
inactive: outcome [1] | outcome [2] | outcome [3] | outcome [4] | outcome [6] | outcome [7] | outcome [8] | Potency [9]

COC(=O)c1ccc(CBr)cc1
inactive: outcome [1] | outcome [2] | outcome [3] | outcome [4] | outcome [5] | outcome [6] | outcome [7] | outcome [8] | Potency [9] | Potency [10]

O=CCCl
inactive: outcome [1] | outcome [2] | outcome [3] | outcome [4] | outcome [5] | outcome [6] | outcome [7] | outcome [8] | Potency [9] | Potency [10]

CCN[C@@H](C)Cc1ccccc1
inactive: outcome [1] | outcome [2] | outcome [3] | outcome [4] | outcome [5] | outcome [6] | outcome [7] | outcome [8] | Potency [9] | Potency [10]

CC[C@H](N)c1ccccc1
inactive: outcome [1] | outcome [2] | outcome [3] | outcome [4] | outcome [5] | outcome [6] | outcome [7] | outcome [8] | Potency [9] | Potency [10]

c1cncc([C@@H]2CCCCN2)c1
inactive: outcome [1] | outcome [2] | outcome [3] | outcome [4] | outcome [5] | outcome [6] | outcome [7] | outcome [8] | Potency [9] | Potency [10]

CCOP(=O)(CN(CCO)CCO)OCC
inactive: outcome [1] | outcome [2] | outcome [3] | outcome [4] | outcome [5] | outcome [6] | outcome [7] | outcome [8] | Potency [9] | Potency [10]

C=CC1(C)OC(=O)N(c2cc(Cl)cc(Cl)c2)C1=O (stereo not given)
inactive: outcome [1] | outcome [2] | outcome [3] | outcome [4] | outcome [5] | outcome [6] | outcome [7] | outcome [8] | Potency [9] | Potency [10]
